The record followed here is PubChem BioAssay (NCATS).

“And” between values parts separate entries of the source, which are not always exact repeats. Identical values can stand only once. The source made the active and inactive calls. Calls follow the shape of the full dose curve. A value given as a limit tells only on which side of the number the result lay.
Potency is read from the fitted curve at half-maximal effect.

For the assay, the target named is Glucocorticoid receptor (Homo sapiens) (UniProt P04150). The assay is described as follows: GR-EFC Redistribution (AID 451). To be noted: CHO-K1 GR-EFC translocation, beta-gal luminescence, 2 h. The source says: NIH Molecular Libraries Screening Centers Network [MLSCN]
Sequence of Glucocorticoid receptor (Homo sapiens) (P04150 whole entry, looked up): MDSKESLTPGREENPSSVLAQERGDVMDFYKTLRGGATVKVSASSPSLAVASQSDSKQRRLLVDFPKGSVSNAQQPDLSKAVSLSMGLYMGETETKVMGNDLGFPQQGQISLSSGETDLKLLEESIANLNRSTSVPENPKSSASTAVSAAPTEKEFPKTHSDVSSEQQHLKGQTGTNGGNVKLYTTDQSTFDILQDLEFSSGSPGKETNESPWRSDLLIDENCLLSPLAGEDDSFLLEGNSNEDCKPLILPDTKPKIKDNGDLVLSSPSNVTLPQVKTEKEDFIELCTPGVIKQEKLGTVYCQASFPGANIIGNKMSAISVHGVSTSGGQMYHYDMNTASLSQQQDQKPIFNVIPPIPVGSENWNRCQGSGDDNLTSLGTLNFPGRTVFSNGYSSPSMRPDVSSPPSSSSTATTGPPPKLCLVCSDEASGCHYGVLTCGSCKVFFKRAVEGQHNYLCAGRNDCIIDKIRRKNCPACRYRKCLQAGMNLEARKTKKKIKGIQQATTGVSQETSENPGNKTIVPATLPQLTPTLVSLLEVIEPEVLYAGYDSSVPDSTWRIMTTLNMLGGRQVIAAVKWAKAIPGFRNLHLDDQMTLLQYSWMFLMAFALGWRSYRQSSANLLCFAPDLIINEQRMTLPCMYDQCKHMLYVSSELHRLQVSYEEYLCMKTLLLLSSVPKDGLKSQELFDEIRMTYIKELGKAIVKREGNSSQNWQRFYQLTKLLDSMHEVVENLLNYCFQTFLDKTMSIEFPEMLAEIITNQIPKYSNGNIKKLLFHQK
NIH Chemical Genomics Center [NCGC]
The glucocorticoid receptor (GR) is a cytoplasmic receptor that belongs to the nuclear receptor family of ligand-dependent transcription factors. Upon glucocorticoid binding to its receptor, the glucocorticoid-GR complex translocates into the nucleus, where it binds as a dimer to specific DNA sequences (glucocorticoid response elements), enhancing or suppressing transcription of a wide variety of glucocorticoid-responsive genes. In addition to their important roles in normal physiology and metabolism, glucocorticoids are administered exogenously as treatments for a wide variety of allergic, autoimmune, and neoplastic conditions. Identification of compounds that modulate aspects of GR signalling would be useful in dissecting glucocorticoid response pathways as well as developing GR modulators with more targeted clinical effects.
Traditionally, GR modulators have been identified using receptor binding or direct transactivation assays. However, assays for glucocorticoid-dependent nuclear translocation can also be used to screen for compounds affecting GR signaling.
Immunocytochemical staining has been used to assay for GR translocation, but is not suitable for high throughout screening due to the multiple reagent addition and wash steps required. Recently, a novel cell-based GR assay in Enzyme Fragment Complementation (EFC) format was developed by DiscoveRx (Fremont, CA). The assay uses EFC of b-galactosidase (b-gal) as an indicator of GR-translocation in engineered CHO-K1 biosensor cells. The enzyme acceptor (EA) fragment of b-gal resides in the nucleus , as designed through the use of a proprietary set of sequence additions and modifications. The small peptide enzyme donor (ED) fragment of b-gal is fused directly to the C-terminus of GR, and is localized in the cytoplasm is the absence of receptor signaling. Upon binding to a GR ligand, the complex translocates to the nucleus, where intact enzyme activity is restored by complementation and b-gal activity is detected. We optimized this GR-EFC assay in homogenous 1536-well plate assay format for high throughput screening.
NCGC Assay Protocol Summary:
CHO-K1 cells stably expressing NLS-enzyme acceptor fragment (EA) of b-gal and GR-enzyme donor (ED) fragment of b-gal were maintained in F12 medium (Invitrogen, Carlsbad, CA) at 37 Celsius degrees under a humidified atmosphere containing 5% CO2 and 95% air. The medium contained 10% FBS, 2 mM L-glutamine, 50 U/ml penicillin 50 ug/ml streptomycin, and 250 ug/ml hygromycin and 500 ug/ml G418 (Invitrogen).
GR-translocation was measured beta-gal enzyme activity using the PathHunter Detection Kit containing cell membrane permeablizing reagent and beta-gal substrate (DiscoveRx, Fremont, CA). All compounds were screened as titrations from 0.6 nM to 46 uM final concentration. The assay was performed in 1536-well format as follows:
5 uL cell suspension (1,000 cells)/well
Incubation at 37 Celsius degrees for two hours
1.25 uL 1X detection buffer from the kit supplied by DiscoveRx
Incubation at room temperature for one hour
Read plate in luminescence mode in ViewLux plate reader (PerkinElmer)
Keywords: NIH Roadmap, MLSCN, MLI, MLSMR, GR-EFC, GREFC, qHTS, NCGC
As to `COc1c2occc2c(OC)c2c(=O)cc(C)oc12`, the Potency was > 20.6 µM (inactive). For `CN(C)CCCOc1nn(Cc2ccccc2)c2ccccc12` the value was > 20.6 µM (inactive); for `Oc1cc(O)c2c(c1)O[C@H](c1ccc(O)c(O)c1)[C@H](O)C2`, > 46 µM (inactive) and > 20.6 µM (inactive). With `CCCCOc1ccc(C(=O)CCN2CCCCC2)cc1` the figure was > 20.6 µM (inactive); with `COc1cc(-c2ccc(=O)[nH]n2)ccc1OC(F)F`, > 46 µM (inactive) and > 20.6 µM (inactive). `CN(C(=O)CN(CCO)CC(=O)N(C)C(C)(C)Cc1ccccc1)C(C)(C)Cc1ccccc1`: the Potency was > 20.6 µM (inactive). `O=C(OCCOCCO)c1ccccc1Nc1cccc(C(F)(F)F)c1`: the Potency was > 20.6 µM (inactive). With `N[C@@H](Cc1cnc[nH]1)C(=O)O` the figure was > 46 µM (inactive); with `C=C(CC)C(=O)c1ccc(OCC(=O)O)c(Cl)c1Cl`, > 20.6 µM (inactive). For `CC(=O)N(O)CCCCCNC(=O)CCC(=O)N(O)CCCCCNC(=O)CCC(=O)N(O)CCCCCN`, the Potency is > 20.6 µM (inactive). For `CCCCOc1cc(C(=O)NCCN(CC)CC)c2ccccc2n1` the value was > 20.6 µM (inactive); for `CCOC(=O)n1ccn(C)c1=S`, > 20.6 µM (inactive). On to `CC(C)N=C(N)/N=C(\N)Nc1ccc(Cl)cc1`, for which the Potency was > 20.6 µM (inactive). For `O=C(O)c1cc2cc(Cc3cccnc3)ccc2o1` the value was > 46 µM (inactive); for `CNCCC=C1c2ccccc2CCc2ccccc21`, > 46 µM (inactive) and > 20.6 µM (inactive) and > 9.22 µM (inactive). On to `CCN(CC)C(=O)N1CCN(C)CC1`, for which the Potency was > 20.6 µM (inactive). For the compound `C[C@@H]1C(=O)NC2=Nc3cccc(Cl)c3CN21`, the Potency was > 46 µM (inactive). With `C[C@@H](CN(C)C)CN1c2ccccc2Sc2ccccc21` the figure was > 20.6 µM (inactive); with `Oc1ccc(Cl)cc1Sc1cc(Cl)ccc1O`, > 9.22 µM (inactive). Turning to `COc1cc(NS(C)(=O)=O)ccc1Nc1c2ccccc2nc2ccccc12`, the Potency was > 46 µM (inactive). For `CN1CCN(CCCN2c3ccccc3Sc3ccc(S(=O)(=O)N(C)C)cc32)CC1` the value was > 20.6 µM (inactive). With `C[C@H]1[C@H](NC(=O)/C(=N/OC(C)(C)C(=O)O)c2csc(N)n2)C(=O)N1S(=O)(=O)O` (stereo in doubt), the Potency was > 20.6 µM (inactive). Take `CC(C)(C(=O)c1cccnc1)c1cccnc1`: the Potency was > 20.6 µM (inactive). For `CCCCCCC[N+](CC)(CC)CCCCc1ccc(Cl)cc1` the value was > 20.6 µM (inactive); for `O=C1c2ccccc2C(=O)C1c1ccccc1`, > 20.6 µM (inactive). On to `CN1CCN(C(c2ccccc2)c2ccccc2)CC1`, for which the Potency is > 20.6 µM (inactive). With `C[N+]1(CCCCC[N+]2(C)CCCC2)CCCC1` the figure was > 46 µM (inactive) and > 20.6 µM (inactive); with `CCn1cc(C(=O)O)c(=O)c2cnc(N3CCCC3)nc21`, > 20.6 µM (inactive); with `Nc1nc2ncc(CNc3ccc(C(=O)N[C@@H](CCC(=O)O)C(=O)O)cc3)nc2c(=O)[nH]1`, > 20.6 µM (inactive).

Regarding `NCCc1ccn[nH]1`, the Potency was > 20.6 µM (inactive). With `Cc1ccnc(NS(=O)(=O)c2ccc(N)cc2)n1` the figure was > 20.6 µM (inactive); with `Oc1ccc(O)cc1`, > 46 µM (inactive); with `CN1CCC(=C2c3ccccc3Sc3ccccc32)CC1`, > 20.6 µM (inactive). For the compound `COc1ccc(CCN2CCC(Nc3nc4ccccc4n3Cc3ccc(F)cc3)CC2)cc1`, the Potency is > 20.6 µM (inactive). Turning to `CCOc1ccc(Cc2nccc3cc(OCC)c(OCC)cc23)cc1OCC`, the Potency is > 20.6 µM (inactive). As to `NC(=NCCCCCCN=C(N)/N=C(\N)Nc1ccc(Cl)cc1)/N=C(\N)Nc1ccc(Cl)cc1`, the Potency is > 20.6 µM (inactive). For `CN(C)CC/C=C1\c2ccccc2Sc2ccc(Cl)cc21`, the Potency was > 20.6 µM (inactive) and > 9.22 µM (inactive). For the compound `CC(C)COC(=O)OCN1C(=O)CN(CCN2CC(=O)N(COC(=O)OCC(C)C)C(=O)C2)CC1=O`, the Potency was > 46 µM (inactive). In the case of `NCCCC[C@H](N[C@@H](CCc1ccccc1)C(=O)O)C(=O)N1CCC[C@H]1C(=O)O`, the Potency was > 20.6 µM (inactive). As to `O=C1CCC(c2ccc(-n3ccnc3)cc2)=NN1`, the Potency was > 46 µM (inactive).
